Compound activity from PubChem.
Compounds with a hit are over-represented: about 3.5% of the library has one in this group of screens.
Pf apPOL inh: Pf-apPOL inhibitors, biochemical, fluorescence; Plasmodium falciparum apicoplast DNA polymerase (apPOL); Recombinant Pf-apPOL, molecular beacon fluorescence, 1.5 h; inhibition, % at 10 µM; hit rate 0.25% among 210,000; AID 1794808, 2022
mHTT-CaM PPI inh: mutant huntingtin-calmodulin interaction inhibitors – biochemical, AlphaScreen, primary screen; P42858; AlphaScreen His-mHTT/GST-CaM binding, luminescence; inhibition, % at 15 µM; hit rate 3.6% among 190,000; AID 1671202, 2021;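 note: 0% = both proteins with DMSO and 100% = one protein alone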
Target sequence (P42858 whole entry, looked up, stated change not applied): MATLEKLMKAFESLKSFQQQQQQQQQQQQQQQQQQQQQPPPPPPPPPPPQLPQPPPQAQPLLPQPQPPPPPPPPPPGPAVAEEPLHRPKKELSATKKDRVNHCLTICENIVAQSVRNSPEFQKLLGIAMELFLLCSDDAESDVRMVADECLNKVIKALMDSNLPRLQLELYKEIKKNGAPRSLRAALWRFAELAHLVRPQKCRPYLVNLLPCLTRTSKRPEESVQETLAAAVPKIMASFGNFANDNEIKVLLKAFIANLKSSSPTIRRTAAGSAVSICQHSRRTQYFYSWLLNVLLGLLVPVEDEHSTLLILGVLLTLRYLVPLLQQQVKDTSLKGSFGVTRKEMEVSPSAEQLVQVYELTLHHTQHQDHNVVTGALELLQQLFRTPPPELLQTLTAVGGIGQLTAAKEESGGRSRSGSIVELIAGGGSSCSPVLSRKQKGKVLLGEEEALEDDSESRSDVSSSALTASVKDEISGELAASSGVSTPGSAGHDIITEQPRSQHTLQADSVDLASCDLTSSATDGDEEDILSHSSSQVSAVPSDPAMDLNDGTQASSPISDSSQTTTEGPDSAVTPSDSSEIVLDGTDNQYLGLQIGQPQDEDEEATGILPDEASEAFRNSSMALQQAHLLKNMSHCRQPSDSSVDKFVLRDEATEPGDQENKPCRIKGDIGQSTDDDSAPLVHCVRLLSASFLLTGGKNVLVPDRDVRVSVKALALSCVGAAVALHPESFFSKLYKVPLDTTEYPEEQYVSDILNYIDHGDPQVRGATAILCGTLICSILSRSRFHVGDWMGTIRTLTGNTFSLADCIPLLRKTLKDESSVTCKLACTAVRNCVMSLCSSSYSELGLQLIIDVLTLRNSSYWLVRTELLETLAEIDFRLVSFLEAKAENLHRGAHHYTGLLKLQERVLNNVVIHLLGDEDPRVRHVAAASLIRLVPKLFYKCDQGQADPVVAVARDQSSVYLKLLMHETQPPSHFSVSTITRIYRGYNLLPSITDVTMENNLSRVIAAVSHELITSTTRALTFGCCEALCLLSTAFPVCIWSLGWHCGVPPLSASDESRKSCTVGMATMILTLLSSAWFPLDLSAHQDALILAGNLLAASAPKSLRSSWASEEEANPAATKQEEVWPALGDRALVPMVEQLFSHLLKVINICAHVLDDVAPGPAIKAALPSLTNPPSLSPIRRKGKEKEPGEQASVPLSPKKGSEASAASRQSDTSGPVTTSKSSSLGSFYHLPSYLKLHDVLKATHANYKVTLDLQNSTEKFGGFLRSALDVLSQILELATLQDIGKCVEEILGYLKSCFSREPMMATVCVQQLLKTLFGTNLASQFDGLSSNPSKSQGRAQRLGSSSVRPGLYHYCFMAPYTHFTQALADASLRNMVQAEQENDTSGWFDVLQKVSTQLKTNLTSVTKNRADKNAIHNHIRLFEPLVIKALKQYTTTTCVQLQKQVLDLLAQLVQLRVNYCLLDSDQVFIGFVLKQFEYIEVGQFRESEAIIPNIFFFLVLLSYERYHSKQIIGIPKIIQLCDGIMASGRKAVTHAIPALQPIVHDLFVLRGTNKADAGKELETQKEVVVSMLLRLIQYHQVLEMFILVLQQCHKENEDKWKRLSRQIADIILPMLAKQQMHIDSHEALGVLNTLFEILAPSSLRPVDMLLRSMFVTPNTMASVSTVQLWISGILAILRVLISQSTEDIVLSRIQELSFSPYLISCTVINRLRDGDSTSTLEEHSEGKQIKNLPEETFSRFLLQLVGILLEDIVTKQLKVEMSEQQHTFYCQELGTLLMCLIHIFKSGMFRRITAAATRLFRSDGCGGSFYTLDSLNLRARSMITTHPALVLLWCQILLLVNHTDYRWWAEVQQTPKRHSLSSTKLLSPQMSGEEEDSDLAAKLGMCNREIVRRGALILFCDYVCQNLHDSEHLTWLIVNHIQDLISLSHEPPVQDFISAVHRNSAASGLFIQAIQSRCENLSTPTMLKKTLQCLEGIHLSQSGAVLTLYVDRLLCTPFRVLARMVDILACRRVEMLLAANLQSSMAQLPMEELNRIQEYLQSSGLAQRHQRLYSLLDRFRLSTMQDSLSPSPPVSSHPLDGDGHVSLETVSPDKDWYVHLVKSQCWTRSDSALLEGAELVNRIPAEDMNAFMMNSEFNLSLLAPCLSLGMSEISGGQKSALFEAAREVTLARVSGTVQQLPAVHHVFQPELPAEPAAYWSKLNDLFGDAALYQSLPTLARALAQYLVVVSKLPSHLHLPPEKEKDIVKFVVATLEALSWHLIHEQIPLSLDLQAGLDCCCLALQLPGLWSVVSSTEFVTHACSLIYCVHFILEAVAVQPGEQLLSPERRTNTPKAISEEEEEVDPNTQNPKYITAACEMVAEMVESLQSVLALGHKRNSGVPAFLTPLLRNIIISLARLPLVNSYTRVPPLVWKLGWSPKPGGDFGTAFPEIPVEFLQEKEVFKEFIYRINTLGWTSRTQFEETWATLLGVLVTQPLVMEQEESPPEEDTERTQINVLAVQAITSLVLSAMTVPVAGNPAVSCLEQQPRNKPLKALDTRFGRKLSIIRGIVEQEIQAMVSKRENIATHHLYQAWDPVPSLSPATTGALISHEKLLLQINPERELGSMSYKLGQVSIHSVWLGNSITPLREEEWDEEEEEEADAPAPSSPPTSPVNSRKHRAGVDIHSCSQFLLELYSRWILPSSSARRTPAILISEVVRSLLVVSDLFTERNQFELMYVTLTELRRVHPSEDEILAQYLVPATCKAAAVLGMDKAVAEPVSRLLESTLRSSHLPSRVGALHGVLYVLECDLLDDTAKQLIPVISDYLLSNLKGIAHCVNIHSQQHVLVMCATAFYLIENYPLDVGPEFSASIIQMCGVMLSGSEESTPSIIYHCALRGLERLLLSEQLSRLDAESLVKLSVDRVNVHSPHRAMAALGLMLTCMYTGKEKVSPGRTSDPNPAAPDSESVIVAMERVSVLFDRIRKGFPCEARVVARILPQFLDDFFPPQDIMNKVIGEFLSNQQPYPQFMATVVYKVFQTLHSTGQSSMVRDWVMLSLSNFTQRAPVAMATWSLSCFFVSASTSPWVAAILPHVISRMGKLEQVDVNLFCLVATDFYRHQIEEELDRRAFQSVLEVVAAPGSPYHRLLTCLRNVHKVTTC
* = called active by the depositor. Cut-off read from the data, not from the text of the source: active = inhibition above about 50%; inactive = the rest.

`COc1ccc(NC(=O)N2CCc3c(c(COCc4ccc(Cl)cc4)nn3C)C2)cc1` gave Pf apPOL inh -2 and mHTT-CaM PPI inh 58*.
`COC(=O)CNC(=O)N1CCOc2ccc(C)cc21` gave Pf apPOL inh -6 and mHTT-CaM PPI inh 2.
For O=C1CC2(CCCC2)CC(=O)N1c1ccc2c(c1)OCO2 the results were Pf apPOL inh -4.
O=C(Nc1ccc(F)c(Cl)c1)N1CCC2(CC1)Nc1cc(F)ccc1-n1cccc12 was read as Pf apPOL inh 2 and mHTT-CaM PPI inh 97*.
`CC(O)(CNC(=O)C1CC=CCC1)c1ccc2c(c1)OCO2` (centres undefined) gave Pf apPOL inh 1 and mHTT-CaM PPI inh 1.
`Cc1ccc2nc(-c3cc(N=Cc4ccc([N+](=O)[O-])cc4)ccc3O)oc2c1` gave Pf apPOL inh 7 and mHTT-CaM PPI inh 15.
For COc1cc(/C=C2/C(=O)N(c3ccc(Cl)c(Cl)c3)N=C2C)cc(OC)c1OC the results were Pf apPOL inh -4 and mHTT-CaM PPI inh 14.
Screening CCOc1ncccc1C(=O)Nc1ccc(Nc2ccccc2)cc1 returned Pf apPOL inh -2 and mHTT-CaM PPI inh 85*.
Screening CC(C)CC1C(=O)N(Cc2cn(CCC3OCCCO3)nn2)CCS(=O)(=O)N1Cc1ccc(-c2ccc(Cl)nc2)cc1 (centres undefined) returned Pf apPOL inh -23 and mHTT-CaM PPI inh 29.
For COc1ccc(CCNC(=O)c2ccc3[nH]c4c(c3c2)CN(C(C)=O)CC4)cc1OC the results were Pf apPOL inh -8 and mHTT-CaM PPI inh 46.
`CCc1[nH]nc(-c2ccc(OC)cc2OC)c1NC(C)=O` gave Pf apPOL inh 84* and mHTT-CaM PPI inh 97*.
For C(=Nc1cnc2ccccc2c1)c1c2n(c3ccccc13)CCCN2 the results were Pf apPOL inh 18 and mHTT-CaM PPI inh 12.
`CCc1ccc(N2NC(=O)/C(=C\c3ccc(N4CCC(C)CC4)c([N+](=O)[O-])c3)C2=O)cc1` gave Pf apPOL inh 6 and mHTT-CaM PPI inh 22.
CC(C)(C)n1nc2c(c1NC(=O)c1ccc(F)cc1)CSC2 was read as Pf apPOL inh -4 and mHTT-CaM PPI inh 58*.
Screening Cc1ccc(C2=NN(C(=O)CN3CCOCC3)C(c3ccccc3F)C2)cc1 (centres undefined) returned Pf apPOL inh -6 and mHTT-CaM PPI inh 40.
`CC1CCCN(S(=O)(=O)c2ccc(F)c(C(=O)NCCC3=CCCCC3)c2)C1` (centres undefined) gave Pf apPOL inh -5 and mHTT-CaM PPI inh -8.
COc1ccc(C2=NC3(CCCCCC3)N(CC(=O)Nc3ccc(Cl)cc3)C2=O)cc1 was read as Pf apPOL inh -3 and mHTT-CaM PPI inh 90*.
Screening O=[N+]([O-])c1cc(C=Nc2cc(Cl)ccc2O)ccc1Cl returned Pf apPOL inh -1 and mHTT-CaM PPI inh 64*.
For CCN(CC)C(=O)c1cc2c(n1C)CCN(Cc1cccc(C)c1)C2 the results were Pf apPOL inh -7 and mHTT-CaM PPI inh 50.
For O=C1CSC(c2ccco2)N1Cc1ccccc1 (centres undefined) the results were Pf apPOL inh -1 and mHTT-CaM PPI inh -2.
For COc1cc2c(cc1OC)C(C)N(c1ccc(N3C(=O)CC(C)C3=O)cc1[N+](=O)[O-])CC2 (centres undefined) the results were Pf apPOL inh -15 and mHTT-CaM PPI inh 60*.
CCN(CC)c1ccc(C=Nc2ccccc2)c(O)c1 was read as Pf apPOL inh -6 and mHTT-CaM PPI inh 8.
For CCC(=O)N(C)CC(=O)N1N=C(c2ccc(C)c(C)c2)CC1c1ccc(F)cc1 (centres undefined) the results were Pf apPOL inh -6 and mHTT-CaM PPI inh 72*.
For CCN(CC)c1ccc(/C=C2/C(=O)N(c3ccc(C)cc3)N=C2C)cc1 the results were Pf apPOL inh -1 and mHTT-CaM PPI inh 29.
Screening CCOc1ccc(N2CC(c3nnc(NC(=O)c4ccc(C)cc4)o3)CC2=O)cc1 (centres undefined) returned Pf apPOL inh -2 and mHTT-CaM PPI inh 60*.
COc1ccc(NC(=O)N2CCc3c(c4ccccc4n3C)C2)cc1 was read as Pf apPOL inh -4 and mHTT-CaM PPI inh 51*.
For CC(=O)N1CCCC2(C1)Nc1ccccc1NC2=NCc1ccccc1 (centres undefined) the results were Pf apPOL inh 1 and mHTT-CaM PPI inh 72*.
`COc1ccc(-c2csc(=NCCO)n2-c2ccccc2)cc1` gave Pf apPOL inh 2 and mHTT-CaM PPI inh 6.
`Cc1nc2c(C(=O)NCc3c(F)cc(F)cc3F)cnn2c(C)c1Cc1ccccc1` gave Pf apPOL inh -4 and mHTT-CaM PPI inh 12.
`COc1ccccc1C1=NOC(C(=O)NCc2cccs2)C1` (centres undefined) gave Pf apPOL inh -5 and mHTT-CaM PPI inh -11.
Screening O=C1NC(=Nc2ccccc2)S/C1=C/c1ccc(O)c(O)c1 returned Pf apPOL inh -13 and mHTT-CaM PPI inh 43.
COc1cccc2cc(C(=O)Nc3cc(C)ccn3)c(=O)oc12 was read as Pf apPOL inh -3 and mHTT-CaM PPI inh 0.
`O=C(NNC(=S)NC1CCCCC1)c1[nH]ncc1[N+](=O)[O-]` gave mHTT-CaM PPI inh 61*.
O=C(NCCn1ccc2ccccc21)c1c(F)cccc1F was read as Pf apPOL inh 0 and mHTT-CaM PPI inh -2.
`O=C(NC(Nc1ccccc1)C(Cl)(Cl)Cl)c1ccc([N+](=O)[O-])cc1` (centres undefined) gave Pf apPOL inh 0 and mHTT-CaM PPI inh 31.
For COc1cccc(CNC(=O)c2cc3c(s2)CN(C(C)C)C3)c1 the results were Pf apPOL inh -6 and mHTT-CaM PPI inh -2.
`CCN(CC)c1ccc(N=Nc2c(O)ccc3ccccc23)cc1` gave Pf apPOL inh -12.
For C#CCN1C(=O)S/C(=C\c2cn(CC(=O)N3CCOCC3)c3ccccc23)C1=O the results were Pf apPOL inh -3 and mHTT-CaM PPI inh 75*.
`Cc1cccc(Nc2nccc(C3CCCN(C(=O)C4CCCO4)C3)n2)c1` (centres undefined) gave Pf apPOL inh -3 and mHTT-CaM PPI inh 74*.
For CCn1ccc(C(=O)N2CCCC2c2nc(-c3cccc(Cl)c3)no2)n1 (centres undefined) the results were Pf apPOL inh -3 and mHTT-CaM PPI inh 10.
For CC1CC(C)CN(S(=O)(=O)N2CCCC(C(=O)NCCCN3CCCCCC3)C2)C1 (centres undefined) the results were Pf apPOL inh -16 and mHTT-CaM PPI inh 0.
`COc1cc(C2C(C#N)=C(N)N(c3ccc(Cl)cc3)C3=C2C(=O)CCC3)cc(OC)c1OC` (centres undefined) gave Pf apPOL inh -3 and mHTT-CaM PPI inh 27.
For O=C(NCCc1ccco1)c1ccc2c(c1)nc1n2CCCCC1 the results were Pf apPOL inh 2 and mHTT-CaM PPI inh 7.
CSc1nnc2c(n1)OC(c1cc3c(cc1Cl)OCO3)N(C(C)=O)c1ccccc1-2 (centres undefined) was read as Pf apPOL inh -13 and mHTT-CaM PPI inh 78*.
Screening COc1ccc(CSc2nnc(-c3ccccc3)n2C)cc1 returned Pf apPOL inh -5 and mHTT-CaM PPI inh 0.
